Holding throughout (experiment): NCI-60 one-dose screen, 48 h (100 = growth as untreated, 0 = no growth, -100 = all killed)
Conditions in all cases: 10 µM unless noted

Assay [1] has as its system NCI-H23 lung.
The subject of assay [2] is NCI-H226 lung.
Assay [3] concerns NCI-H322M lung.
Assay [4] has as its system HOP-62 NSCLC.
Assay [5] deals with NCI-H460 lung.
Assay [6] relates to HOP-92 NSCLC.
Assay [7] deals with NCI-H522 lung.
In assay [8] the test system is A549/ATCC NSCLC.
Assay [9] relates to 786-0 renal.

This is part of a sample that, as a whole, favours compounds with a hit. Of some 83,000 tested, about 20% had one in any assay.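 Treatment: one concentration, 48 hours, 96-well format. Scoring: percent growth, with anything below 10 considered active.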 Unmarked numbers belong to inactive results. Calls of active or inactive are those of the source.

As to `CC(=O)Nc1cccc(C2=CC(c3ccc(C)cc3)n3ncnc3N2)c1` (stereo not given), the growth is 97.4% in [1]; 92.7% in [2]; 107% in assay [3]; 101% in assay [4]; 107% in assay [5]; 77.7% in assay [6]. The results for the growth in [7], in [8] and in [9] were 94.8%, 108% and 95%, respectively.
Turning to `C=C1C(=O)O[C@H]2[C@H]1CC/C(C(=O)NCCCCCCCCNC(=O)/C1=C/CC[C@@]3(C)O[C@H]3[C@H]3OC(=O)C(=C)[C@@H]3CC1)=C\CC[C@@]1(C)O[C@@H]21`, the growth in assay [1] was 92.3%; in assay [2] it was 88.7%; in [3], 94.9%; in assay [4] it was 109%; in assay [5] it was 110%; in assay [6] it was 4.35% (active). Besides, the growth was -64.5% (active) in assay [7], 82.9% in [8] and 85.1% in assay [9].
Turning to `CCO/C=N/C1=C(C#N)C(c2ccc(OC)cc2)c2c(c3ccccc3n(C)c2=O)O1` (stereo not given), the growth in assay [1] is 101%; in [2], 95.2%; in assay [3] it was 101%; in assay [4], 91.5%; in [5] it was 105%; in assay [6], 101%. The growth was 90.2% in assay [7], 97.8% in assay [8] and 105% in assay [9].
For `CCOc1ccc(-c2nc3ccc(-c4nc5ccc(N6CCN(C)CC6)cc5[nH]4)cc3[nH]2)cc1OCC`, the growth in [1] is -7.66% (active); in assay [2], -8.92% (active); in [3], 42.1%; in assay [4], 16.7%; in assay [5], 17.2%; in assay [6] it was 48.8%. The figures for the growth in [7], in assay [8] and in assay [9] were -18.2% (active), 79.2% and 22.3%, respectively.
As for `Cc1[nH]c(-c2nc3ccccc3[nH]2)c(C)c1C(=O)N1CCOCC1`, the growth in assay [1] is 88.5%; in assay [2], 91.4%; in assay [3], 94.6%; in [4] it was 105%; in assay [5] it was 101%; in [6], 91.1%. Further, the growth is 91% in assay [7], 101% in assay [8] and 102% in [9].
As for `O=[N+]([O-])c1ccccc1C(O)Cc1ccc2ccccc2n1` (stereo not given), the growth in assay [1] was 95.7%; in [2] it was 83.5%; in [3], 85.9%; in assay [4] it was 88%; in [5], 97.4%; in assay [6] it was 77.5%. The results for the growth in [7], in [8] and in [9] were 101%, 97.4% and 104%, respectively.
On to `CC(C)(C)N1CC(OC(N)=O)C1`, for which the growth in [1] is 91.2%; in assay [2], 98.2%; in [3], 98.6%; in [4], 100%; in [5], 113%; in assay [6], 96.2%. For the same compound, the growth in assay [7] is 114%; in assay [8] it was 71.8%; in assay [9], 96.4%.
With `Cc1c(C(=O)O[C@H]2[C@@H]3[C@H](C)CC[C@H]3[C@]3(C)O[C@@]2(C2CCCCC2)C[C@H]3OC(=O)CO)ccc2ccccc12`, the growth in assay [1] is 35.2%; in assay [2] it was 30.5%; in assay [3], 70.5%; in [4], 29.7%; in assay [5], -36% (active); in [6], 10.9%. The growth in [7] was 19.6%; in assay [8], 30.2%; in assay [9] it was 9.76% (active).
Turning to `CN1CCN(C(=O)[C@@]2(C)CC[C@]3(C)CC[C@]4(C)C(=CC[C@@H]5[C@@]6(C)C/C(=C/c7ccncc7)C(=O)C(C)(C)[C@@H]6CC[C@]54C)[C@@H]3C2)CC1`, the growth in assay [1] is 59.3%; in [2], 88.6%; in assay [3] it was 79.7%; in assay [4], 68.4%; in assay [5] it was 24.4%; in assay [6], 34.3%. The growth was 69% in [7], 45.9% in assay [8] and 58.4% in assay [9].
Consider `C=C(C)[C@@H]1CC[C@]2(CN)CC[C@]3(C)[C@H](CC[C@@H]4[C@@]5(C)CCC(N)[C@@](C)(CO)[C@@H]5CC[C@]43C)[C@@H]12` (stereo not given in full), for which the growth in assay [1] is 53%; in assay [2] it was 89.6%; in assay [3] it was 34.4%; in assay [4], -89.2% (active); in assay [5] it was -75.7% (active); in assay [6] it was 51.7%. Further, the growth in assay [7] is -77.5% (active); in [8] it was -82.3% (active); in [9], -92.9% (active).
Take `O=C1C2=C(CCN(Cc3ccccc3)C2)N2CCN=C2N1Cc1ccc(F)cc1F`: the growth was 32.2% in assay [1]; 29% in assay [2]; 45.4% in [3]; 33.6% in assay [4]; 15.5% in assay [5]; 41.9% in [6]. Further, the growth in assay [7] is 24.2%; in assay [8] it was 26.7%; in assay [9], 55.2%.
For `COc1ccc(/C(C)=N/NS(=O)(=O)c2ccc(C)cc2)cc1OC`, the growth was 105% in assay [1]; 106% in [2]; 120% in assay [3]; 117% in assay [4]; 97.8% in assay [5]; 69% in [6]. The growth was 117% in assay [7], 102% in assay [8] and 102% in [9].
For the compound `CCN(CC)c1ccc(Nc2ccc(CC(=O)c3ccccc3)cc2)cc1`, the growth was 81.1% in [1]; 97.4% in [2]; 90.7% in [3]; 94.6% in assay [4]; 96.3% in assay [5]; 77.5% in [6]. Also, the growth in assay [7] was 47%; in assay [8] it was 91.4%; in [9], 88.3%.
For the compound `O=C(/C=C/C12c3ccccc3C(c3ccccc31)C1C(=O)N(c3ccccc3)C(=O)C12)c1ccc(Cl)cc1` (stereo not given), the growth in assay [1] is 17.2%; in [2], -10% (active); in assay [3] it was 35.3%; in [4], 23.5%; in assay [5], -17.5% (active); in [6], 39.1%. Besides, the growth in assay [7] was 10.1%; in [8], 25.1%; in [9], 8.93% (active).
As to `C=C1C(=O)O[C@H]2[C@H]1CC/C(COC(=O)/C=C/C(=O)NCc1ccc(Cn3c(=O)sn(-c4ccccc4)c3=O)cc1)=C\CC[C@@]1(C)O[C@@H]21`, the growth in [1] is 49.7%; in [2], 14.5%; in assay [3] it was 89.9%; in assay [4] it was 85.5%; in assay [5], 91.9%; in assay [6] it was -53.7% (active). In addition, the figures for the growth in assay [7], in assay [8] and in assay [9] were -80.1% (active), 80.2% and -19.1% (active), respectively.
